Publication PMC4336329 (PLoS ONE, 2015)
Out of some 310,000 compounds screened, about 2,200 (0.71%) showed an effect of 50% or more. The effect is printed as a negative number. The sample holds strong results, similar compounds and a random draw of the others, so the mix is not that of the screen.

These compounds were tested against human ether-à-go-go-related gene (hERG) potassium channel (human, UniProt Q12809) (assay: primary screen, population patch clamp on CHO cells stably expressing hERG; higher = less effect of the substance).
Sequence of human ether-à-go-go-related gene (hERG) potassium channel (Q12809 whole entry, looked up): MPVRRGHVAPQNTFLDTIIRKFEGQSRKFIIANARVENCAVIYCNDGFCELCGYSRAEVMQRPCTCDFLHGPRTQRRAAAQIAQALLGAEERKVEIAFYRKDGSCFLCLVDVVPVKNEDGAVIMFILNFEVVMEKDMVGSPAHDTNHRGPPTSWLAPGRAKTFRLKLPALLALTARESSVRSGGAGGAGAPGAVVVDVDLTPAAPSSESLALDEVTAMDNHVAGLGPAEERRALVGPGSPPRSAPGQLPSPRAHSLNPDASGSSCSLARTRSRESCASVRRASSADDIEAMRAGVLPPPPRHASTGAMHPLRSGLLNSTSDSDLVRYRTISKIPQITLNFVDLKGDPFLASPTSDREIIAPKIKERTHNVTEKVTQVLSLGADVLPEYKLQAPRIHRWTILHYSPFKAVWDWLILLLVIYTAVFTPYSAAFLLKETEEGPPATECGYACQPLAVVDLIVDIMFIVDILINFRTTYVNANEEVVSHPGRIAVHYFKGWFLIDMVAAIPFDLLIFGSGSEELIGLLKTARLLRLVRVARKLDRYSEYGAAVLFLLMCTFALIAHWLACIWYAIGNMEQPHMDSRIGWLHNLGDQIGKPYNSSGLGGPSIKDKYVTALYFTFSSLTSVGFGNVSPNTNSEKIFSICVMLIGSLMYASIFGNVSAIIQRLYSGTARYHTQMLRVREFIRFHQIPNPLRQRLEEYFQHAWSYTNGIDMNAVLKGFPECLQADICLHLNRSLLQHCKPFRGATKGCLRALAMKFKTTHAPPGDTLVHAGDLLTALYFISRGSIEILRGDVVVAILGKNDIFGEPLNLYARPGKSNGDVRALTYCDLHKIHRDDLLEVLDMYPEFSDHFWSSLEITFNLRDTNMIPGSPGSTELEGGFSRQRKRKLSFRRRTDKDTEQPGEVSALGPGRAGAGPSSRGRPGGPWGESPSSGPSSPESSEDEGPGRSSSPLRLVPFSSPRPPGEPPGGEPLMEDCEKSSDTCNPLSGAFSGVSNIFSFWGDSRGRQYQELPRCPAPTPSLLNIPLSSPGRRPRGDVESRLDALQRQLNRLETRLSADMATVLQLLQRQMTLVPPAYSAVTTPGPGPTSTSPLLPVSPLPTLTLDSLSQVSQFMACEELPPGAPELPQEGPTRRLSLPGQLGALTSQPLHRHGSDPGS

Point of comparison: `Cc1cccc(NC(=O)c2cc([N+](=O)[O-])ccc2N2CCN(C)CC2)c1`, “hERG current change (%, negative = inhibition) at 1uM” value -41.2%. Against it:
- COc1ccc(OC)c(/C=N/NC(=O)C(=O)N2CCCC2)c1 — higher, 1.25%
- CCOC(=O)N1CCN(c2cc(=O)n(-c3ccc(C)cc3)c(=O)[nH]2)CC1 — higher, -8.88%
- CN1CCN(c2ccc([N+](=O)[O-])cc2NC(=O)c2ccccc2Cl)CC1 — lower, -75.6%
- CN1CCN(c2ccccc2NC(=O)c2ccc([N+](=O)[O-])cc2Cl)CC1 — higher, 0.769%
- COc1ccc(NC(=O)c2cc([N+](=O)[O-])ccc2N2CCN(C)CC2)cc1 — higher, -15.5%
- CN1CCN(c2ccc([N+](=O)[O-])cc2NC(=O)c2cccs2)CC1 — higher, -14.2%
- CN1CCN(c2ccc([N+](=O)[O-])cc2C(=O)Nc2ccccc2)CC1 — lower, -59.8%
- O=C1NCCc2c1[nH]c1ccccc21 — higher, -4.21%
- COc1ccc(C(=O)Nc2ccc(NC(C)=O)cc2)cc1S(=O)(=O)N1CCCC1 — higher, 16.9%
- Cc1nc(NCCC(C)C)c2nnn(Cc3ccccc3)c2n1 — higher, 11.3%
- O=C(O)/C=C\C(=O)O.O=[N+]([O-])c1ccc2nc(N3CCNCC3)ccc2c1 — higher, 1.34%
- COC(=O)/C=c1/s/c(=C(\C#N)C(=O)NCc2ccco2)n(-c2ccccc2)c1=O — higher, 14.8%
- CCCC(=NCCc1c(C)[nH]c2ccccc12)C1=C(O)CC(c2ccccc2)CC1=O (stereo not shown) — higher, -11.1%
- CCCN1CCN(CCCNC(=O)C2CCN(c3nnc(-n4c(C)ccc4C)s3)CC2)CC1 — higher, 13.1%
- CCS(=O)(=O)c1ccc(O)c(NC(=O)COc2ccccc2)c1 — higher, 12.6%
- COc1ccc(-n2nc([N+](=O)[O-])c(=NC3CCN(Cc4ccccc4)CC3)n2O)cc1 — higher, -6.46%
- O=[N+]([O-])c1nn(-c2ccccc2)n(O)c1=NC1CCN(Cc2ccccc2)CC1 — higher, -16%
- Cc1cccc(-n2nc([N+](=O)[O-])c(=NC3CCN(Cc4ccccc4)CC3)n2O)c1 — lower, -55.4%
- O=C(Nc1cnn(Cc2ccc(Cl)cc2)c1)C1CCCC1 — higher, -7.77%
- O=C(NCc1ccc(F)cc1)C(=O)NCC1OCCN1C(=O)c1cccs1 (stereo not shown) — higher, 3.51%
- O=C(NCc1ccccc1)C(=O)NCC1OCCN1C(=O)c1cccs1 (stereo not shown) — lower, -54.6%
- O=C(NCc1ccc(Cl)cc1)C(=O)NCC1OCCN1C(=O)c1cccs1 (stereo not shown) — higher, 3.06%
- CCOC(=O)Cc1csc(NC(=O)c2ccc(OC)c(OC)c2)n1.Cl — higher, -6.29%
- CN(C)S(=O)(=O)c1ccc(C(=O)NCC(C)(C)CN=C2NS(=O)(=O)c3ccccc32)cc1 — higher, 1.35%
- COc1ccc(-c2nnnn2C(C)C)cc1 — higher, 11.1%
- Cc1nnc(C)c2c(C)n(C(c3ccccc3)c3ccccc3)c(C)c12 — lower, -65.7%
- COc1ccc(C(C)n2c(C)c3c(C)nnc(C)c3c2C)cc1 (stereo not shown) — lower, -52.3%
- CC(=O)c1c(C(C)=O)c(C)n(C(c2ccccc2)c2ccccc2)c1C — higher, -4.36%
- Cc1nnc(C)c2c(C)n(C(C)c3ccccc3)c(C)c12 (stereo not shown) — higher, -1.28%
- COc1ccc(C(=O)C(Sc2nnc(C)c(=O)[nH]2)c2ccc(OC)cc2)cc1 (stereo not shown) — higher, 1.35%
- Cc1cccc(NC(=O)NC2(C(=O)NCc3ccco3)CCCCC2)c1 — higher, 2.75%
- CN(C)c1ccc(NS(=O)(=O)c2ccc(Cl)cc2)cc1 — higher, 6.28%
- CC(C)Oc1ccc(Nc2ncnc3ccccc23)cc1.Cl — higher, 3.47%
- COc1ccc(NC(=O)CCn2ccnc2)c(OC)c1 — higher, 9.53%
- COC(=O)COc1ccc(S(=O)(=O)N2CCOCC2)cc1 — higher, 13.1%
- CCN1CCN(CC(=O)Nc2cc(C(F)(F)F)ccc2OCCOC)CC1.O=C(O)C(=O)O — lower, -70.9%
- CCCCCNCC(=O)Nc1cc(C(F)(F)F)ccc1OCCOC — higher, -5.74%
- COCCOc1ccc(C(F)(F)F)cc1NC(=O)c1ccccc1 — higher, -2.95%
- CC(=O)N(C)c1ccc(NC(=O)Nc2ccc(Cl)cc2)cc1 — higher, 8.67%
- CC(=O)Cc1ccccc1OCC(=O)O — higher, 18.9%
- O=C(Nc1cc(Cl)cc(Cl)c1)c1cnn2cccnc12 — higher, 16.2%
- COC(=O)c1c(NC(=O)CN2C(=O)C(=O)N(CC(C)C)C2=O)sc(C)c1C — higher, 9.77%
- O=C1N(Cc2cccc(Cl)c2)C[C@@H]2C[C@@H](c3cccn3-c3ccccn3)N3CCC[C@@]123 — lower, -56.9%
- O=C1N(Cc2cccnc2)C[C@@H]2C[C@@H](c3cccc(OC4CCCC4)c3)N3CCC[C@@]123 — lower, -53.3%
- O=C1N(Cc2cccc(Cl)c2)C[C@@H]2C[C@@H](c3cccn3-c3cccnc3)N3CCC[C@@]123 — higher, 3.63%
- O=C1N(Cc2cccc(Cl)c2)C[C@@H]2C[C@@H](c3cccc4ncccc34)N3CCC[C@@]123 — higher, -2.07%
- O=C1N(Cc2cccnc2)C[C@@H]2C[C@@H](c3cccc(OCc4ccccc4)c3)N3CCC[C@@]123 — higher, -17.8%
- O=C1N(Cc2cccnc2)C[C@@H]2C[C@@H](c3cccc(Oc4ccccc4)c3)N3CCC[C@@]123 — higher, -4.79%
- O=C1N(Cc2cccc(Cl)c2)C[C@@H]2C[C@@H](c3cccc4cccnc34)N3CCC[C@@]123 — lower, -63.8%
- O=C1N(Cc2cccc(Cl)c2)C[C@@H]2C[C@@H](c3ccccn3)N3CCC[C@@]123 — higher, 7.23%
- O=C1N(Cc2cccc(Cl)c2)C[C@@H]2C[C@@H](c3cccn3-c3nccs3)N3CCC[C@@]123 — higher, -19.2%
